# The supplement of paper PMC10849652
# Targets with a hit are over-represented here; the source holds about 8,800 in all. About 0.5% of all pairs of compound and target were hits. Values without a mark were called inactive.
# Key:
# Assay in all cases: log2 fold change, soluble protein after heating vs DMSO (PISA); higher = thermal stabilisation; K562 lysate, 10 uM; active = over 0.2 and 3.5 SD of the protein, either way, in both replicates (recomputed)
# vemurafenib = compound: CCCS(=O)(=O)Nc1ccc(F)c(C(=O)c2c[nH]c3ncc(-c4ccc(Cl)cc4)cc23)c1F [vemurafenib]
# Procedure, shortened: (§1)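 Thermal stability, expressed as log-two fold change relative to solvent controls, is given from duplicates. Crude K562 extract in PBS pH 7.4 with 1 mM MgCl2, at 1 mg/mL protein, was treated with 10 μM compound for 30 min and heated in aliquots for 3 min across 48°C-58°C. After pooling, adjustment to 0.5% NP-40 at 4°C and centrifugation at 21,000xg for 90 min, supernatant protein was measured by TMTpro 16plex LC-MS/MS with channel sums equalised.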
# [1] = compound: CCCS(=O)(=O)Nc1ccc(F)c(C(=O)c2c[nH]c3ncc(Cl)cc23)c1F
# Procedure, shortened: as §1
# barasertib = compound: CCN(CCCOc1ccc2c(Nc3cc(CC(=O)Nc4cccc(F)c4)[nH]n3)ncnc2c1)CCOP(=O)(O)O [barasertib]
# Procedure, shortened: as §1
# [2] = compound: CC[C@@H]1C(=O)N(C)c2cnc(Nc3ccc(C(=O)NC4CCN(C)CC4)cc3OC)nc2N1C1CCCC1
# Procedure, shortened: as §1
# volasertib = compound: CC[C@@H]1C(=O)N(C)c2cnc(Nc3ccc(C(=O)N[C@H]4CC[C@H](N5CCN(CC6CC6)CC5)CC4)cc3OC)nc2N1C(C)C [volasertib]
# Procedure, shortened: as §1
# [3] = compound: CCn1c(C(=O)N(C2CC2)C2CC2)cc2c3c(ncn3C)c(Nc3cc(C)n(C)n3)nc21
# Procedure, shortened: as §1
# [4] = compound: CCn1cc(-c2ccnc3[nH]c(-c4cccc(CN(C)C)c4)cc23)c(-c2ccc(NC(=O)N(C)C)cc2)n1
# Procedure, shortened: as §1
# [5] = compound: CN1CCC(CNc2ccc3ncc(-c4cccc(OC(F)(F)F)c4)n3n2)CC1
# Procedure, shortened: as §1
# saracatinib = compound: CN1CCN(CCOc2cc(OC3CCOCC3)c3c(Nc4c(Cl)ccc5c4OCO5)ncnc3c2)CC1 [saracatinib]
# Procedure, shortened: as §1
# sotrastaurin = compound: CN1CCN(c2nc(C3=C(c4c[nH]c5ccccc45)C(=O)NC3=O)c3ccccc3n2)CC1 [sotrastaurin]
# Procedure, shortened: as §1
# alvocidib = compound: CN1CC[C@H](c2c(O)cc(O)c3c(=O)cc(-c4ccccc4Cl)oc23)[C@H](O)C1 [alvocidib]
# Procedure, shortened: as §1
# Tubastatin A = compound: CN1CCc2c(c3ccccc3n2Cc2ccc(C(=O)NO)cc2)C1 [Tubastatin A]
# Procedure, shortened: as §1
# [6] = compound: CNC(=O)C1=CC=CC=C1NC2=NC(=NC=C2Cl)NC3=C(C=C(C=C3)N4CCOCC4)OC
# Procedure, shortened: as §1
# defactinib = compound: CNC(=O)c1ccc(Nc2ncc(C(F)(F)F)c(NCc3nccnc3N(C)S(C)(=O)=O)n2)cc1 [defactinib]
# Procedure, shortened: as §1
# [7] = compound: CNc1nc(-c2ccc3c(N)n[nH]c3c2)cc(N2C[C@@H](C(=O)NC3CCCCC3)CC[C@H]2C)n1
# Procedure, shortened: as §1
# encorafenib = compound: COC(=O)N[C@@H](C)CNc1nccc(-c2cn(C(C)C)nc2-c2cc(Cl)cc(NS(C)(=O)=O)c2F)n1 [encorafenib]
# Procedure, shortened: as §1
# [8] = compound: COC(=O)[C@H](CCSC)NC(=O)C1=C(C=C(C=C1)NC[C@H](CS)N)C2=CC=CC=C2
# Procedure, shortened: as §1
# alisertib = compound: COc1cc(Nc2ncc3c(n2)-c2ccc(Cl)cc2C(c2c(F)cccc2OC)=NC3)ccc1C(=O)O [alisertib]
# Procedure, shortened: as §1
# [9] = compound: COc1cc2nc(-c3cc(F)ccc3O)nc(N[C@@H]3CNC[C@H]3C(C)(C)O)c2cc1OC
# Procedure, shortened: as §1
# gefitinib = compound: COc1cc2ncnc(Nc3ccc(F)c(Cl)c3)c2cc1OCCCN1CCOCC1 [gefitinib]
# Procedure, shortened: as §1
# Chain of UniProt Q9BRS2 (Q9BRS2 whole entry, looked up): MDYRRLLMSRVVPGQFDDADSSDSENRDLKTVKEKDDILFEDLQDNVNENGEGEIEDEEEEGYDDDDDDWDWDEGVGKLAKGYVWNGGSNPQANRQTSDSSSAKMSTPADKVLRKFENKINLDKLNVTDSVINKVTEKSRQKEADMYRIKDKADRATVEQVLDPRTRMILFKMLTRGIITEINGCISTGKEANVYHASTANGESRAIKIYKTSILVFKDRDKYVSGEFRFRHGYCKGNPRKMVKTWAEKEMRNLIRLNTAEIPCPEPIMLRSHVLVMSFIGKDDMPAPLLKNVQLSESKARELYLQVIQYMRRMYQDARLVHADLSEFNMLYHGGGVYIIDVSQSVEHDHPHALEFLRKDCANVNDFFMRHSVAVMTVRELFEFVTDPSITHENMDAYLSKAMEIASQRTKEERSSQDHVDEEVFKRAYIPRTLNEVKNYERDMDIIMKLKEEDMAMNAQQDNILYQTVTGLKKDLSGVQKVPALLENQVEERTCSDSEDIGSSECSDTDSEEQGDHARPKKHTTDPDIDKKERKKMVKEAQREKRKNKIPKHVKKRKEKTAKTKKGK
# Chain of UniProt Q9H0U4 (Q9H0U4 whole entry, looked up): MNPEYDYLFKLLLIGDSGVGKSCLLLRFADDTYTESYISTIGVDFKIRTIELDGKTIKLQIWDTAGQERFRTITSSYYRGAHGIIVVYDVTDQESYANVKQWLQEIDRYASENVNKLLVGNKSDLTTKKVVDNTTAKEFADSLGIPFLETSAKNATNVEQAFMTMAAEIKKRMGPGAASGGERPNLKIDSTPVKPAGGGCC
# Chain of UniProt O75880 (O75880 whole entry, looked up): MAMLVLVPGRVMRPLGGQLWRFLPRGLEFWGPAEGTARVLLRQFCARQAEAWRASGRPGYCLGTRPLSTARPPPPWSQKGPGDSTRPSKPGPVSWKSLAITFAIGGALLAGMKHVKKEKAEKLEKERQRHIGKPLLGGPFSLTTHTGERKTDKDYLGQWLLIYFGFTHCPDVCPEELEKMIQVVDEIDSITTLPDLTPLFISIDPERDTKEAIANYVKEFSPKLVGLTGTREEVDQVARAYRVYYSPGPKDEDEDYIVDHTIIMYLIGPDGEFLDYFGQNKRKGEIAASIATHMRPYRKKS
# Chain of UniProt Q9P0K7 (Q9P0K7 whole entry, looked up): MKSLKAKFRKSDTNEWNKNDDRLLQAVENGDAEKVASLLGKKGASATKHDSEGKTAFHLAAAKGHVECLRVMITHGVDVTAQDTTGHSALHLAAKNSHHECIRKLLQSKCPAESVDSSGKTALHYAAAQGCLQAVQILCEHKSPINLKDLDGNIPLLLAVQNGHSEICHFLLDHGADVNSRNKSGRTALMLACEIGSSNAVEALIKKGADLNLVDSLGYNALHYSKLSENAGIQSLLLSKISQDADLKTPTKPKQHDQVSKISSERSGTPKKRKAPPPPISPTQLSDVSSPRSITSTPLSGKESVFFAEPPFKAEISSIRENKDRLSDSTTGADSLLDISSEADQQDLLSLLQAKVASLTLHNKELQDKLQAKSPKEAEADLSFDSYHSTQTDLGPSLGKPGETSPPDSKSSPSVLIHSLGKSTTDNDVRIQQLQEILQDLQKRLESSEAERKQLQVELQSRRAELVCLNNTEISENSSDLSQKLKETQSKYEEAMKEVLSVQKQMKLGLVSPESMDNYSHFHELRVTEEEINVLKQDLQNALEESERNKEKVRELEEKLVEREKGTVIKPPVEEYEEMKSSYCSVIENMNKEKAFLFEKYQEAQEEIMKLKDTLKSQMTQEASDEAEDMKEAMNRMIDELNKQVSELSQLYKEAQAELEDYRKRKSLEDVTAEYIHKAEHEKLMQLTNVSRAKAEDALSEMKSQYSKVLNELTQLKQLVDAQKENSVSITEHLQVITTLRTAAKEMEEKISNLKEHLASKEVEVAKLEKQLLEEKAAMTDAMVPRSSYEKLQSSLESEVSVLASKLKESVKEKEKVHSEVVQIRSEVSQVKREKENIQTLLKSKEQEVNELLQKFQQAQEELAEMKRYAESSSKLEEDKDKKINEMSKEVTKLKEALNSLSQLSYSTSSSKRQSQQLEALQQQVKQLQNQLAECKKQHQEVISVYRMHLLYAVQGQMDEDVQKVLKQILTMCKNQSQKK
# Chain of UniProt P04049 (P04049 whole entry, looked up): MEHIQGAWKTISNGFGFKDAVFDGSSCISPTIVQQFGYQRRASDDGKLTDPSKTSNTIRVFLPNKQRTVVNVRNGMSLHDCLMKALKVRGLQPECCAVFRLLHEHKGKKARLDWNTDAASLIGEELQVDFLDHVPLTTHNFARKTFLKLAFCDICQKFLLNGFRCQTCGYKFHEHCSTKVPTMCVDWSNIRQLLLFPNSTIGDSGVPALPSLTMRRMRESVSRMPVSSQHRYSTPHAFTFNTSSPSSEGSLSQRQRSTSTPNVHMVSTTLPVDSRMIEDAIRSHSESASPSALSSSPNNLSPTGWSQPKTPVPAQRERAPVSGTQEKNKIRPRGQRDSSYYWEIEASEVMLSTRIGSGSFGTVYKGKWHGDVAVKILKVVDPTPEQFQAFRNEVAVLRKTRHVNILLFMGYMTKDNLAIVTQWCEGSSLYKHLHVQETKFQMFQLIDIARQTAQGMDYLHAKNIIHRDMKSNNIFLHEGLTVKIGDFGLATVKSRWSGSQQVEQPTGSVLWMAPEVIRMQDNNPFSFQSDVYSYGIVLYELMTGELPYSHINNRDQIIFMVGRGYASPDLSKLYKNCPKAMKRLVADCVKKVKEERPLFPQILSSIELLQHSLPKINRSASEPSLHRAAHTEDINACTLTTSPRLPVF
# Chain of UniProt Q6GYQ0 (Q6GYQ0 whole entry, looked up): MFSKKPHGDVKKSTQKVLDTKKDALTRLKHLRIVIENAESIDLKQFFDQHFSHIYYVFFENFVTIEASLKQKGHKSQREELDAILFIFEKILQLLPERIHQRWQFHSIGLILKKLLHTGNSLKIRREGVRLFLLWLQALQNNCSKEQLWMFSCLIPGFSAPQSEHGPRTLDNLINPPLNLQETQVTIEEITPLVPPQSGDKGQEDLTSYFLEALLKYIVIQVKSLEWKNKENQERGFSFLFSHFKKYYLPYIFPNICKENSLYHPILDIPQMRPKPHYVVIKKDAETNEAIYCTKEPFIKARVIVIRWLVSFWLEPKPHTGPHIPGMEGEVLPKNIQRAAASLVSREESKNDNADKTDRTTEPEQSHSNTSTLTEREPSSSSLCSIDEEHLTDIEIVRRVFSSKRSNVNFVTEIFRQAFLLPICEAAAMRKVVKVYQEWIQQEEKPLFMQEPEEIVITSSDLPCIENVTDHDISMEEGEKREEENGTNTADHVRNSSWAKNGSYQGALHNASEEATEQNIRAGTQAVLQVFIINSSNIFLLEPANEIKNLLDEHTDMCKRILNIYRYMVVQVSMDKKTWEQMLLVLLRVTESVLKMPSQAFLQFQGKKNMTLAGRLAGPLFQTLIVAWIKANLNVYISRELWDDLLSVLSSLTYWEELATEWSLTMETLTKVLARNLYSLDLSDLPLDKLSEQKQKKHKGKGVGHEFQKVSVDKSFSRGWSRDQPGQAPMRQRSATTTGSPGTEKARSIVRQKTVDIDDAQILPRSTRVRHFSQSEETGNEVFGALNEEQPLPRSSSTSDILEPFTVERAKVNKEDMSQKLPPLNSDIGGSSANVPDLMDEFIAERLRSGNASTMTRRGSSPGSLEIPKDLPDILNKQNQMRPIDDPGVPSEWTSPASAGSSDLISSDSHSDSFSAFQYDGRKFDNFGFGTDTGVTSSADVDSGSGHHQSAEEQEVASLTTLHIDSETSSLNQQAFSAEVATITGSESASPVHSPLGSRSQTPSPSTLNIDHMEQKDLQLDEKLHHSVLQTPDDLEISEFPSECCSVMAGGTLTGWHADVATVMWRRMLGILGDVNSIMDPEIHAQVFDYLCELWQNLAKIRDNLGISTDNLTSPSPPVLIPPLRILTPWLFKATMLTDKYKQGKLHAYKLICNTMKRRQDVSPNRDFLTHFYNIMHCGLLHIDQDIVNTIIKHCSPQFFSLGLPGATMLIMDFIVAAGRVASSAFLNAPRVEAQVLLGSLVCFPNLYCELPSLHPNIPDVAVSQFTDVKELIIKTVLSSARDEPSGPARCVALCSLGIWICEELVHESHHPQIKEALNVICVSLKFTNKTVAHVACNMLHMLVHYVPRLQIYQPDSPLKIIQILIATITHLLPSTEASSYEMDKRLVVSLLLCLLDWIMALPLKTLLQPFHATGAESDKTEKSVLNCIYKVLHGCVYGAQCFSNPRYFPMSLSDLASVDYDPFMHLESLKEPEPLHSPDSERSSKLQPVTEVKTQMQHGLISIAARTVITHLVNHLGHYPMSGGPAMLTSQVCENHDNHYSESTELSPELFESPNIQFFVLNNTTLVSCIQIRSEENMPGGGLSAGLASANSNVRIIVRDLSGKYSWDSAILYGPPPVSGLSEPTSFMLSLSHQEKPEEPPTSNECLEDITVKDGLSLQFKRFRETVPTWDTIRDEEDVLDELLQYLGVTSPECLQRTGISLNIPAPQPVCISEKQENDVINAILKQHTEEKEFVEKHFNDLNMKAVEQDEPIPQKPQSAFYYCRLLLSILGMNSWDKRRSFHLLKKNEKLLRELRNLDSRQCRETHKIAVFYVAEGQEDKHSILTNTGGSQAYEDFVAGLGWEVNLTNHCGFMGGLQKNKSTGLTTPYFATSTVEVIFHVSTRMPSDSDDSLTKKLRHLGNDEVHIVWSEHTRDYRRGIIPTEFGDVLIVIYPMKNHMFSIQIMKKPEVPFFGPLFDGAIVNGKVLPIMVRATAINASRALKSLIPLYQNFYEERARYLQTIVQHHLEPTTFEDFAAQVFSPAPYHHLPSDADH
# Chain of UniProt Q9NR31 (Q9NR31 whole entry, looked up): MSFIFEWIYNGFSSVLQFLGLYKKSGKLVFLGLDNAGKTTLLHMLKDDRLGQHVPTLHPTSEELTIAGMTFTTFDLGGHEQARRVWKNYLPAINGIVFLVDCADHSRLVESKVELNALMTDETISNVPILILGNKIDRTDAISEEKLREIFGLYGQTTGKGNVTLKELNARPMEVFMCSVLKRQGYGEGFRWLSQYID
Target,log2 fold change (vemurafenib),log2 fold change [1],log2 fold change (barasertib),log2 fold change [2],log2 fold change (volasertib),log2 fold change [3],log2 fold change [4],log2 fold change [5],log2 fold change (saracatinib),log2 fold change (sotrastaurin),log2 fold change (alvocidib),log2 fold change (Tubastatin A),log2 fold change [6],log2 fold change (defactinib),log2 fold change [7],log2 fold change (encorafenib),log2 fold change [8],log2 fold change (alisertib),log2 fold change [9],log2 fold change (gefitinib)
RARS (UniProt P54136),-0.004,-0.003,0.046,-0.093,-0.078,0.067,0.013,-0.039,0.027,0.045,0.032,-0.1,-0.006,0.024,-0.035,-0.001,0.128,0.026,-0.009,-0.023
RALGAPB (UniProt Q86X10),0.044,0.016,0.103,-0.008,-0.023,-0.013,-0.09,0.07,0.017,0.032,0.02,-0.056,-0.069,0.026,0.012,0.044,0.015,0,0.032,-0.007
RAI14 isoform 2 (UniProt Q9P0K7),0.001,0.066,0.061,-0.019,0.005,0,0.045,-0.011,0.031,0.026,0.019,-0.08,0.003,0.031,0.077,0.012,0.083,-0.018,0,0.029
SCO1 (UniProt O75880),-0.027,-0.012,-0.008,-0.009,0.025,-0.027,-0.01,0.016,0.006,0.016,0.002,-0.031,-0.051,-0.004,0.053,-0.004,-0.57 (active),-0.096,0.014,-0.015
RIOK1 (UniProt Q9BRS2),0.021,0.023,0.001,0.02,-0.093,0.004,0.017,0.057,0.032,0.001,0,0.005,0.008,-0.009,0.413 (active),0.006,-0.006,0.01,0.168,-0.019
RAB27A (UniProt P51159),-0.037,-0.024,0.012,-0.056,-0.082,0.034,0.679 (active),-0.048,0.021,0.001,0.087,-0.083,0.047,-0.001,-0.131,0.027,0.016,-0.004,0.041,0.068
"RNF213, A0A0A0MTC1",0.017,0.025,0.076,-0.038,-0.077,0.027,-0.05,-0.053,0.027,0.043,-0.003,-0.081,0.023,-0.02,-0.04,0.054,-0.061,0.013,0.012,-0.012
RAF1 isoform 2 (UniProt P04049),0.739 (active),-0.142,0.068,-0.159,-0.083,-0.029,-0.028,-0.037,-0.014,-0.041,0.048,-0.022,0.019,-0.097,-0.001,1.06 (active),0.048,-0.007,0.052,0.022
RCOR3 isoform 3 (UniProt Q9P2K3),-0.03,-0.01,-0.003,-0.001,-0.012,0.029,-0.017,0.003,0.03,-0.015,-0.005,-0.09,-0.002,0.009,-0.014,0.012,0.088,0.003,-0.006,0.026
RIC1 (UniProt Q4ADV7),-0.055,0.021,-0.013,0.029,0.009,0.017,-0.29,0.004,-0.012,-0.008,0.014,-0.051,0.029,-0.12,0.02,0.037,-0.13,0.017,-0.073,0.024
RALGAPA1 isoform 6 (UniProt Q6GYQ0),-0.008,0.017,0.196,0.02,-0.03,-0.007,-0.377 (active),0.074,0.049,0.03,-0.102,0.033,0.007,0.069,0.003,0.016,0.094,-0.029,0.047,0.056
RAB1B (UniProt Q9H0U4),-0.003,0.012,0.073,0.019,0.006,-0.016,-0.444 (active),0.171,0.021,0.017,-0.146,0.007,-0.016,-0.037,0.01,0.065,-0.058,0.047,0.003,0.064
SAR1A (UniProt Q9NR31),0.109,0,0.07,0.03,-0.05,0.021,-0.009,-0.108,0.025,0.084,-0.034,0.153,0.03,0.086,0.086,0.152,0.084,0.134,0.161,0.156
RBM23 isoform 2 (UniProt Q86U06),0.2,0.02,0.234,-0.153,-0.011,0.058,-0.01,-0.143,0.064,0.131,-0.056,-0.084,0.133,-0.037,0.181,0.335,-0.003,0.11,0.137,0.057
RPS29 (UniProt P62273),-0.005,0.039,-0.034,-0.028,0.078,0.109,1.01 (active),-0.262,-0.007,-0.133,0.23,-0.052,-0.029,-0.027,0.081,-0.062,0.151,-0.278,0.032,-0.138
SCCPDH (UniProt Q8NBX0),-0.013,-0.054,0.118,0.128,0.055,-0.107,-0.12,0.233,-0.092,0.094,-0.051,0.044,0.05,0.028,0.333,-0.076,0.129,-0.011,0.005,-0.063
